Hit rate of the full screen: of about 69,000 compounds, about 950 (1.4%) showed an effect of 50% or more. Only a selection was taken, and strong results are over-represented in it overall.
Test system: Mycobacterium tuberculosis
Experiment: Cornell M. t heat shock assay; further: in the data most compounds retested in dose-response had high values
Type: functional, organism-based
Set-up: dose or concentration left out as unconfirmed

SMILES | Percent Effect
CCOC1COC2(CCN(C(=O)c3cccc(C)n3)CC2)C1.O=C(O)C(F)(F)F (stereo not given) | 18.32%
Cn1cc(C2COC3(CCN(C(=O)Cc4ccccc4)CC3)C2)cn1 (stereo not given) | 32.13%
Cc1nn(C)cc1-c1cncn1CCc1ccc2c(c1)OCCO2.Cl | -2.438%
O=C(O)C(F)(F)F.c1cc(CN2C[C@H](OCC3CCOCC3)[C@H]3COC[C@H]32)cs1 | 11.94%
CCn1nc(C(C)C)cc1C(=O)NCCCOC | 4.35%
Cc1nc2ccccc2nc1CN1CCCCC1Cn1cncn1 (stereo not given) | 12.5%
O=C(NCC1CC1)[C@H]1C[C@@H]2CCN(Cc3ccc4c(c3)OCO4)C[C@@H]2O1.O=C(O)C(F)(F)F | -28.42%
O=C(O)C(F)(F)F.c1cnc(NCc2nnn3c2CN(Cc2ccsc2)CCC3)nc1 | -34.33%
O=C(NC[C@]12COC[C@H]1CN(C1CCOCC1)C2)c1ccco1.O=C(O)C(F)(F)F | -7.738%
Cc1ccc(N2CCO[C@H]3CN(Cc4cccnc4)C[C@H]32)nn1.O=C(O)C(F)(F)F.O=C(O)C(F)(F)F.O=C(O)C(F)(F)F | -30.09%
CCCc1cc(=O)[nH]c(-c2ccccc2CN(C)CCC(C)C)n1 | -7.876%
COCc1nnc(C(=O)N(C)Cc2ccc(OC)cc2)o1 | 51.18%
COCC(=O)N1CCCC1c1cccc(Nc2ncc(C)s2)n1 (stereo not given) | 102.5%
CCOCCNC1(c2ccc(Cl)cc2)CCOCC1 | 12.33%
O=C(CCc1ccco1)Nc1cccc(S(=O)(=O)C(F)F)c1 | 70%
CN(CCCc1ccccc1)Cc1nc2c(cnn2C)c(=O)[nH]1 | 59.96%
Cc1cc(CNc2nccc(N)n2)c2[nH]c(C)c(C)c2c1 | 6.431%
COCC1Cn2nnc(-c3cnn(C)c3)c2CN1Cc1ccoc1.O=C(O)C(F)(F)F (stereo not given) | 5.008%
COC[C@H]1CCCN1c1nccc(-c2cnn(-c3ccccc3C)c2)n1 | 57.5%
O=C(NCc1ccccn1)[C@H]1COC[C@H]2CN(Cc3ccoc3)C[C@H]21.O=C(O)C(F)(F)F.O=C(O)C(F)(F)F | 2.625%

SMILES | Percent Effect
CCCN1CCC2(CC1)CN(C(=O)c1cccnc1)c1ccc(F)cc12.O=C(O)C(F)(F)F.O=C(O)C(F)(F)F | 1.02%
CNC(=O)c1cn2cc(-c3ccccc3Cl)n(CC3CC3)c(=O)c2n1 | 12.71%
Cc1nc(N2CCCC2)nc2c1CCN(Cc1nccn1C)CC2.O=C(O)C(F)(F)F | -10.58%
CCn1c(Cn2cncn2)nnc1C1CCN(C[C@H]2[C@@H]3CNC[C@@H]32)CC1 | -28.34%
COc1cc(-c2ccc(F)c3c2OC(CN)C3)cc(OC)c1OC (stereo not given) | -5.435%
CCn1nc(C)c2nc(C)nc(NCCc3ccccc3)c21 | 83.2%
CCCNC(=O)c1cn(C(C)(C)C)c2ncccc12 | 52.59%
COc1ncc(C2(O)CCN(Cc3ccc(F)c(F)c3)CC2)c(OC)n1.Cl | 2.429%
CC(C)C(=O)N1CCC[C@]2(C(=O)N(C)C)CN(c3ccccn3)C[C@@H]2C1.O=C(O)C(F)(F)F | -34.76%
Cn1cc(CN2C[C@H]3CCC[C@@]3(COCC3CC3)C2)cn1.O=C(O)C(F)(F)F | 12.92%
Cc1ccc(CN2CCC3(CC2)CCN(C(=O)c2cccnc2)C3)o1.O=C(O)C(F)(F)F | 41.04%
Br.O=C(O)c1csc(NCCc2ccccc2)n1 | 78.91%
Cc1cc(C(=O)N2CCN(c3nc4ccccc4s3)CC2)no1 | -15.49%
CCC(C)(N)c1nc(C(C)C)cc(=O)[nH]1.Cl (stereo not given) | 7.893%
CCN1CCC2(CC1)CC(NC(=O)c1csnn1)c1ccccc1O2.O=C(O)C(F)(F)F (stereo not given) | 54.1%
CCOCc1cnc2n1CCN(C(=O)c1ccccc1)C2C (stereo not given) | 53.26%
CN(C)CCN1CCC2(CC1)CN(Cc1cccnc1)C(=O)CO2.O=C(O)C(F)(F)F.O=C(O)C(F)(F)F.O=C(O)C(F)(F)F | 8.81%
CCOCCCn1c(NC(=O)c2cc(C)no2)nc2ccccc21 | 4.963%
CCCC1CN(CCOc2ccccc2)C(=O)c2cccnc2O1 (stereo not given) | -5.894%
CS(=O)(=O)NC[C@H]1OC[C@@H]2CCN(CCc3ccccc3)C[C@@H]21.O=C(O)C(F)(F)F | -13.26%

SMILES | Percent Effect
COc1ccccc1[C@@H]1CN(Cc2ccc3nsnc3c2)C[C@H]1C(=O)O | -17.79%
Cn1c(CNCC2CCCN2c2cccnn2)nc2ccccc21 (stereo not given) | 3.675%
Cc1noc(NC(=O)c2ccc(C)c(F)c2)n1 | 105.5%
Cn1cnc(S(=O)(=O)N2C[C@@H]3CC[C@H](C2)N(Cc2ccccn2)C3)c1 | 7.06%
Cc1noc(NC(=O)c2ccc(Br)o2)n1 | -6.271%
Cc1nc(CO[C@@H]2CN(Cc3nccs3)[C@@H]3COC[C@@H]32)cs1.O=C(O)C(F)(F)F | -44.36%
Cc1ccc(CNCCC(O)(c2nccn2C)C(F)(F)F)o1 (stereo not given) | -16.27%
COc1coc(C(=O)Nc2nc(-c3ccncc3)cs2)cc1=O | -11.7%
COc1ncccc1CN1C[C@H]2CCN(c3ccc(C)nn3)C[C@H]2C1.O=C(O)C(F)(F)F | 16.3%
CCC(C)N1CCc2nc(N3CCCC3)nc(NC(C)C)c2C1 (stereo not given) | -2.093%
c1csc(CN2CCCN(c3ccc(Cn4ccnc4)cn3)CC2)c1 | -13.19%
COc1cccc(CN2CCCCC2c2n[nH]cc2-c2cc(C)no2)c1.Cl (stereo not given) | 13.26%
CNC(=O)COc1ccc(CNc2cncc(-n3cccn3)n2)cc1 | -4.201%
CCc1c(C)sc2ncnc(N3CC[C@@H](N4CCOCC4)[C@H](O)C3)c12 | 11.35%
Cc1cnc(N2CCC3(CCCN3C(=O)c3ccco3)CC2)nc1.O=C(O)C(F)(F)F | 2.375%
CC(=O)N1CCC(c2nccnc2Nc2ncc(C)s2)CC1 | 55.53%
Cc1cccnc1C(Cc1ccsc1)NC(=O)Cn1cccnc1=O (stereo not given) | -0.9287%
Cc1ccc(N2CC[C@@H]3[C@@H]2CCN3C(=O)Cc2ccsc2)nn1.O=C(O)C(F)(F)F | 8.036%
Cn1ncc2c1NC(=O)CC2c1ccc(Cl)cc1Cl (stereo not given) | 51.94%
Cn1cc(N2CC3(CCN(Cc4nccs4)CC3)OCC2=O)cn1.O=C(O)C(F)(F)F | -26.5%
